± gives the standard deviation of the averaged measurements.
How the values were obtained:
Details in all cases: concentration: 10 µM; 24 h
HCC1569 [1] = assay: cell number relative to DMSO (% of DMSO); higher = more cells (less growth inhibition / toxicity)
Summary of the method: (§1)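 H1.0 nuclear intensity or cell number is stated as percent of the plate control, based on the median of replicates, and HCC1569 values were smoothed for positional effects. These came from HCC1569 and TDF cells treated with compounds at 10 µM for 24 h at 37 °C in triplicate, then fixed in 3.7% formaldehyde and stained with a rabbit anti-H1.0 antibody, an AlexaFluor 647 secondary and DAPI.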

TDF [2] = assay: as above
Summary of the method: as §1

TDF [3] = assay: H1.0 immunofluorescence intensity relative to DMSO (% of DMSO); higher = stronger H1.0 induction, active = 120 or more
Summary of the method: as §1

HCC1569 [4] = assay: H1.0 immunofluorescence intensity relative to DMSO (% of DMSO); higher = stronger H1.0 induction, active = 140 or more
Summary of the method: as §1
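Throughout, for H1.0 immunofluorescence intensity relative to DMSO: TDF is a line of transformed human dermal fibroblasts of mesenchymal origin.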
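Throughout, for cell number relative to DMSO: TDF denotes transformed human dermal fibroblasts of mesenchymal origin.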

Row | SMILES | cell number (HCC1569 [1]) | cell number (TDF [2]) | H1.0 immunofluorescence intensity (TDF [3]) | H1.0 immunofluorescence intensity (HCC1569 [4])
1 | Nc1cc(-c2ccncc2)c[nH]c1=O [amrinone] | 99.8 | 105 | 100 (inactive) | 114 (inactive)
2 | NC(C(=O)O)C1CC(Cl)=NO1 (stereo not drawn) [Acivicin] | 93.2 | 68.8 | 122 (active) | 108 (inactive)
3 | O=C(Nc1ccc(-c2cn[nH]c2)cc1)C1COc2ccccc2O1 (stereo not drawn) [Rho Kinase Inhibitor V] | 107 | 109 | 87.7 (inactive) | 101 (inactive)
4 | Cc1scc2c1N(C(=O)CN1CCN(C)CC1)c1ccccc1NC2=O.Cl.Cl [Telenzepine dihydrochloride] | 107 | 94 | 99.8 (inactive) | 104 (inactive)
5 | Cc1cccc(Nc2cc(Cl)nc(SCC(=O)O)n2)c1C | 101 | 104 | 91.8 (inactive) | 97.6 (inactive)
6 | CCC(C)C(=O)OC1CCC=C2C=CC(C)C(CCC3CC(O)CC(=O)O3)C21 (stereo not drawn) [Mevastatin] | 100.8 ± 0.37 | 87.1 ± 6.8 | 123 (active) | 95 (inactive)
7 | CCCCC=CCCCCCCCCC(=O)O [10(Z)-Pentadecenoic acid] | 101 | 102 | 103 (inactive) | 104 (inactive)
8 | CCCCCC(O)C=CC=CCCCCCCCC(=O)O (racemic) | 102 | 107 | 95.9 (inactive) | 101 (inactive)
9 | Nc1sc2c(c1C(=O)c1ccc(Cl)cc1)CCCC2 | 102 | 96.8 | 95 (inactive) | 98.9 (inactive)
10 | CC(C)CC(NC(=O)C(O)C(N)Cc1ccccc1)C(=O)O.Cl (stereo not drawn) [Bestatin hydrochloride] | 101 | 104 | 96.3 (inactive) | 99.6 (inactive)
11 | Cc1ccccc1C=CC1=NCCN1.O=C(O)C(=O)O [Metrazoline oxalate] | 96.3 | 81 | 102 (inactive) | 124 (inactive)
12 | COc1c(C)c2c(c(O)c1CC=C(C)CCC(=O)O)C(=O)OC2 [Mycophenolic Acid] | 78.3 ± 3.8 | 63.3 ± 4.9 | 104 (inactive) | 116 (inactive)
13 | CCCC(C(=O)OCCN(CC)CC)(c1ccccc1)c1ccccc1.Cl [SKF-525A hydrochloride] | 94 | 100 | 88.8 (inactive) | 102 (inactive)
14 | CC(O)C(=O)C1=Nc2c([nH]c(N)nc2=O)NC1 (stereo not drawn) [Sepiapterin] | 105 | 113 | 97.4 (inactive) | 99.1 (inactive)
15 | CCN1CCCC1CNC(=O)c1c(O)c(Cl)cc(Cl)c1OC.O=C(O)C(O)C(O)C(=O)O [S(+)-Raclopride L-tartrate] | 101 | 105 | 90.3 (inactive) | 99.9 (inactive)
16 | NC(CCC(=O)NC(CSN=O)C(=O)NCC(=O)O)C(=O)O (stereo not drawn) [S-Nitrosoglutathione] | 104 | 102 | 88.7 (inactive) | 90.2 (inactive)
17 | COc1cc(C(=O)OCCCN2CCCN(CCCOC(=O)c3cc(OC)c(OC)c(OC)c3)CC2)cc(OC)c1OC [Dilazep] | 107 | 93.1 | 103 (inactive) | 91.6 (inactive)
18 | O=C(Nc1cccc(C(F)(F)F)c1)Nc1cc(S(=O)(=O)NC2CC2)ccc1-c1ccsc1 | 91.2 | 89.5 | 94.6 (inactive) | 130 (inactive)
19 | CC(=O)OCC(=O)C1(O)CCC2C3CCC4=CC(=O)CCC4(C)C3C(=O)CC21C (stereo not drawn) [Cortisone 21-acetate] | 101 | 120 | 97.5 (inactive) | 89.1 (inactive)
20 | CC(C)(CCCCCCCCCCC(C)(C)CC(=O)O)CC(=O)O [3,3,14,14-tetramethylhexadecanedioic acid] | 102 | 97.7 | 96.6 (inactive) | 93.7 (inactive)
21 | COc1cc(O)c2c(=O)c(O)c(-c3ccc(O)c(O)c3)oc2c1 [Rhamnetine] | 91.7 | 89.5 | 93 (inactive) | 130 (inactive)
22 | O=C(C=Cc1ccc(O)c(O)c1)c1ccc(OC2OC(CO)C(O)C(O)C2O)c(O)c1O (stereo not drawn) [Marein] | 99.4 | 108 | 92 (inactive) | 91.5 (inactive)
23 | CC(C)(C)OC(=O)CN(Cc1ccc(Cl)cc1)Cc1ccc([N+](=O)[O-])s1 | 100 | 105 | 102 (inactive) | 99 (inactive)
24 | O=[N+]([O-])c1cc(S(=O)(=O)Nc2ccc(O)c3ccccc23)ccc1Cl [4-chloro-N-(4-hydroxy-1-naphthyl)-3-nitrobenzenesulfonamide] | 85.3 | 76.6 | 106 (inactive) | 115 (inactive)
25 | CC(C)(C#N)c1ccc(N2C(=O)OCc3cnc4ccc(-c5cnc6ccccc6c5)cc4c32)cc1 | 59.8 | 44.1 | 101 (inactive) | 206 (active)
26 | CC(C)NCC(O)c1ccc(O)c(O)c1 (racemic) [DL-Isoproterenol] | 107 | 108 | 93.8 (inactive) | 101 (inactive)

Row | SMILES | cell number (HCC1569 [1]) | cell number (TDF [2]) | H1.0 immunofluorescence intensity (TDF [3]) | H1.0 immunofluorescence intensity (HCC1569 [4])
27 | CN(C)CC(C)(C)CNc1nn2c(-c3ccccc3)nnc2cc1C1CCC1 | 101 | 103 | 99.9 (inactive) | 92.2 (inactive)
28 | CCCCCCCCCC(=O)NC(CN1CCOCC1)C(O)c1ccccc1.Cl (racemic) | 94 | 91.9 | 105 (inactive) | 109 (inactive)
29 | CC(=O)N[C@@H](CS)C(=O)O [N-Acetyl-L-Cysteine] | 98.1 | 115 | 109 (inactive) | 118 (inactive)
30 | CCCCCCCCCCCCCC=CC(O)C(CO)NC(=O)CCCCCCC (stereo not drawn) [C8 Ceramide] | 102 | 99.5 | 101 (inactive) | 99.8 (inactive)
31 | O=C(NCCCCCCNC(=O)ON=C1CCCCC1)ON=C1CCCCC1 | 96.6 | 100 | 98 (inactive) | 97.1 (inactive)
32 | Oc1ccc(-c2c(-c3ccccc3)nn3c(C(F)(F)F)cc(C(F)(F)F)nc23)cc1 | 67.9 | 12.4 | 154 (active) | 143 (active)
33 | COC1=C(OC)C(=O)C(CCCCCCCCCCO)=C(C)C1=O [Idebenone] | 101.26 ± 0.079 | 96.02 ± 0.62 | 101 (inactive) | 102 (inactive)
34 | CC(C[N+](C)(C)C)OC(N)=O.[Cl-] (stereo not drawn) [Bethanechol chloride] | 91.3 | 100 | 92.6 (inactive) | 99.3 (inactive)
35 | N[C@@H](Cc1ccc(O)c(O)c1)C(=O)O [L-3,4-Dihydroxyphenylalanine] | 100 | 105 | 89.7 (inactive) | 90 (inactive)
36 | NC(CO)C(=O)NNCc1ccc(O)c(O)c1O (stereo not drawn) [Benserazide] | 95.2 | 82 | 101 (inactive) | 97.6 (inactive)
37 | N[C@@H](Cc1ccc(O)c(I)c1)C(=O)O [3-Iodo-L-tyrosine] | 108 | 110 | 87.8 (inactive) | 88.9 (inactive)
38 | Cn1c(=O)c2[nH]c(-c3ccc(S(=O)(=O)O)cc3)nc2n(C)c1=O [8-(p-Sulfophenyl)theophylline] | 101 | 109 | 93.8 (inactive) | 89 (inactive)
39 | CCC(=C(CC)c1ccc(O)cc1)c1ccc(O)cc1 [Diethylstilbestrol] | 99.3 | 92.6 | 99 (inactive) | 111 (inactive)
40 | CC(C)(C)NCC(O)COc1cccc2[nH]c(=O)[nH]c12.Cl (racemic) | 97.7 | 110 | 93.5 (inactive) | 97.9 (inactive)
41 | COc1ccc2c(c1)c(CC(=O)N1CCOCC1)c(C)n2C(=O)c1ccc(Cl)cc1 [Indomethacin morpholinylamide] | 105 | 100 | 90.6 (inactive) | 85.5 (inactive)
42 | NC(C(=O)NC1C(=O)N2C(C(=O)O)=C(Cl)CSC12)c1ccccc1 (stereo not drawn) [Cefaclor] | 101 | 99.5 | 103 (inactive) | 85.8 (inactive)
43 | COc1ccc(C2OCC3C(c4ccc(OC)c(OC)c4)OCC23)cc1OC (stereo not drawn) [Eudesmine] | 102 | 104 | 97.6 (inactive) | 107 (inactive)
44 | O=C(O)[C@@H]1C[C@H](C(=O)O)N1 [cis-Azetidine-2,4-dicarboxylic acid] | 103 | 101 | 105 (inactive) | 109 (inactive)
45 | CNC1CC2OC(C)(C1OC)n1c3ccccc3c3c4c(c5c6ccccc6n2c5c31)C(=O)NC4O (stereo not drawn) | 20.4 | 8.22 | 139 (active) | 121 (inactive)
46 | CC(C)NCC(O)COc1ccc(CC(N)=O)cc1 (stereo not drawn) [Atenolol] | 99.9 | 102 | 94.7 (inactive) | 113 (inactive)
47 | CC1CC2C(C(O)CC3(C)C2CCC3(O)C(=O)CO)C2(C)C=CC(=O)C=C12 (stereo not drawn) [Methylprednisolone] | 99.4 | 102 | 88.6 (inactive) | 114 (inactive)
48 | CC(C)n1cnc2c(NCc3ccccc3)nc(NCCO)nc21 [N9-Isopropylolomoucine] | 46 | 105 | 95 (inactive) | 314 (active)
49 | Cl.Cl.Cl.Cl.NCCCNCCCCNCCCN [Spermine tetrahydrochloride] | 102 | 104 | 92.3 (inactive) | 86.7 (inactive)
50 | CCCCCCCCCCCCC(O)C(=O)O (stereo not drawn) [2-Hydroxymyristic acid] | 103 | 103 | 95.6 (inactive) | 102 (inactive)
51 | OCc1cc(C(O)CNCCCCCCOCCCCc2ccccc2)ccc1O (stereo not drawn) [Salmeterol] | 90.4 | 100 | 110 (inactive) | 132 (inactive)
52 | CC(=O)OCC1(O)CC23CCC4c5ccoc5CCC4(C)C2CCC1C3 (stereo not drawn) [Cafestol acetate] | 103 | 98.6 | 97.6 (inactive) | 98.4 (inactive)

From the supplement of paper PMC7156485
